Assay outcomes from PubChem BioAssay.
KLF5 inh – kruppel-like factor 5 inhibition | inhibition, % at 5 µM | 0.23% of 290,000 active | DLD-1 KLF5 promoter-luciferase reporter, luminescence;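 active = inhibition above a per-plate limit of that plate's mean compound inhibition plus 3 SD, cut at about 60% in these data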;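 also: 0% = DMSO wells and 100% = LY294002 at 200 µM; higher means less KLF5 promoter-driven luciferase light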
Gli-Sufu antag – Gli-Sufu pathway antagonism | Sufu-KO-LIGHT fibroblasts, Gli luciferase reporter luminescence | inhibition, % at 5 µM | 0.74% of 340,000 active;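 active = inhibition above about 55%, limit read from the data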;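 also: 0% = DMSO-treated cells and 100% = wells with medium but no cells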
Jurkat NFkB inh – inhibitors of the PMA/ionomycin-induced NF-kB reporter in Jurkat cells | PMA/ionomycin-induced NF-kB luciferase reporter, luminescence | inhibition, % at 4 µM | 0.53% of 330,000 active | AID 435003; in the data active = inhibition above about 50%
Mdm2 MdmX PPI – disrupts the human Mdm2-MdmX interaction. O15151+Q00987. SaOS-2 split-luciferase Mdm2/MdmX complementation, luminescence. inhibition, % at 8 µM. 3% of 330,000 active. AID 485346;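 active = inhibition of at least 50% at 8 µM in the primary screen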
Target sequence (O15151 whole entry, looked up): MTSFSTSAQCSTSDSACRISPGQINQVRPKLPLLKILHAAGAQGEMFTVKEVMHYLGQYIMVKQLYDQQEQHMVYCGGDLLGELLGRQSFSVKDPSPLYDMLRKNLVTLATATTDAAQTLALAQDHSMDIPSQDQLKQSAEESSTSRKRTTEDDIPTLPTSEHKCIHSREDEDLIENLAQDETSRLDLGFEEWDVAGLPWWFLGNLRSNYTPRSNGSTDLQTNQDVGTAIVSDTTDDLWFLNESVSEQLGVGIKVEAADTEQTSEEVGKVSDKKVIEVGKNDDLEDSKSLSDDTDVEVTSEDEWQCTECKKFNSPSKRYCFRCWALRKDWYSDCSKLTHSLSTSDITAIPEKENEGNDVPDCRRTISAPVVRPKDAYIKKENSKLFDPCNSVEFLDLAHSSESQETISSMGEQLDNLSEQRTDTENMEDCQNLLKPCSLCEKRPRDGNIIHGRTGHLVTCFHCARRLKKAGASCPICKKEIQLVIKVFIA
Target sequence (Q00987 whole entry, looked up): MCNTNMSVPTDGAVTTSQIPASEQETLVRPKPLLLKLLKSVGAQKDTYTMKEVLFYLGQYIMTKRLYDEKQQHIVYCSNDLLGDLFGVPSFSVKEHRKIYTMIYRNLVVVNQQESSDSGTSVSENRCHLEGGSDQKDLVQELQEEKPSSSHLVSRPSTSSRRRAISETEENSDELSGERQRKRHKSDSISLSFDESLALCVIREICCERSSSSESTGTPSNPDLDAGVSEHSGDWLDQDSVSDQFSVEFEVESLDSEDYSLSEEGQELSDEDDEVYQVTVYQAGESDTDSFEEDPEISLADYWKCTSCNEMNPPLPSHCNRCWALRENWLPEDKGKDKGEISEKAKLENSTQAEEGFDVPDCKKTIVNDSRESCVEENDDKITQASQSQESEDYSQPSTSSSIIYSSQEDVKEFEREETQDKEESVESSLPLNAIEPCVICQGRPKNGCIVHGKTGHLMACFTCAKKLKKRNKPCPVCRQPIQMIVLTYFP
aSyn UTR inh – MLPCN primary screen, SNCA 5' untranslated region | alpha-synuclein 5'UTR reporter, inhibitor activity | inhibition, % (tested at 7.5 µM) | 0.82% of 300,000 active; in the data active = inhibition above about 60%;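 also: H4 neuroglioblastoma cells stably carrying SNCA 5'UTR luciferase fusion; 0% = DMSO wells and 100% = positive control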
697 NFkB inh – lowers PMA/ionomycin-induced NF-kB signal in 697 B cells | 0.33% of 330,000 active | inhibition, % at 4 µM | 697 B-cell NF-kB luciferase reporter, 16 h; in the data active = inhibition above about 35%
Mdm2-MdmX conf – confirmation of human Mdm2/MdmX interaction inhibitors; shares compounds with Mdm2 MdmX PPI; Mdm2-MdmX binding, luminescent assay; inhibition, % at 8 µM; 55% of 10,000 active; AID 489028; in the data active = inhibition above about 40%
FLuc counter – counter-screen for Mdm2/MdmX inhibitors: full-length luciferase; 77% of 6,200 active; SaOS-2 full-length luciferase counterscreen, luminescence; inhibition, % at 8 µM; shares compounds with Mdm2 MdmX PPI;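 active = mean inhibition at 8 µM reaching about 37%, which flags the compound as non-specific, limit read from the data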;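 also: p53-null SaOS-2 cells with luciferase driven by a doxycycline-inducible promoter; compound on cells about two nights before reading with doxycycline added after day one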
The depositor's hits bear a star; / = no result shown. An excerpt weighted towards active compounds, which were near 4.1% of everything screened.

SMILES | KLF5 inh | Gli-Sufu antag | Jurkat NFkB inh | Mdm2 MdmX PPI | aSyn UTR inh | 697 NFkB inh | Mdm2-MdmX conf | others
Cc1ccc(NC(=O)CSc2nsc(SCC(=O)Nc3ccc(C)cc3C)c2C#N)c(C)c1 | 0 | 8 | -11 | 83* | 11 | 14 | 23
CCC(=O)Nc1cccc(C2=NOC3(C2)C[C@@H](C(N)=O)N(C(=O)COc2ccc(Cl)cc2)C3)c1 (stereo not given in full) | / | -7 | 1 | 22 | -11 | 21 | /
CC(=O)Oc1ccc2oc(/C=C/N(C)C)c([N+](=O)[O-])c2c1 | 3 | -23 | 8 | 2 | -49 | 0 | /
Cc1ccc(/C(N)=N/OC(=O)c2ccc3ccccc3c2)cc1 | -139 | -33 | -55 | 94* | -124 | -111 | 38 | FLuc counter=117*
COCCN(Cc1cc2cc(C)ccc2n2nnnc12)C(=S)Nc1ccccc1C | -8 | 2 | 3 | 51* | 29 | -7 | 0
O=C1N=C(N2CCCC2)S/C1=C\C=C\c1ccccc1 | -119 | 25 | -65 | 59* | -24 | -180 | 64* | FLuc counter=152*
N#Cc1nc(Nc2cc(F)cc(F)c2)c2ncn(CC(F)F)c2n1 | / | -81 | -41 | -24 | / | -90 | /
COc1cccc(C(=O)Oc2c(Br)cc(Br)cc2/C=N/NC(=O)c2cc(C)[nH]n2)c1 | 51 | 15 | 13 | 59* | 64* | 30 | 55* | FLuc counter=20
COc1cc(/C=N/NC(=O)c2cc(-c3cccn3C)n[nH]2)cc(OC)c1OC | -1 | -3 | 34 | -50 | -71 | -7 | /
CCn1c(=O)n(CC)c2cc(N3CCCC3)c(NC(=O)c3cccc(C)c3)cc21 | -36 | -3 | 4 | 17 | 28 | 12 | /
COCCNC(=O)Cc1c(C)c2c(cc(C)c3c(C(C)(C)C)coc32)oc1=O | -16 | -6 | 9 | 67* | -116 | -42 | 44* | FLuc counter=64*
O=C(NCc1cccnc1)/C(=C\c1ccc(-c2ccc(Br)cc2)o1)S(=O)(=O)c1ccccc1 | 3 | 4 | 20 | 96* | -138 | 15 | 99* | FLuc counter=51*
CC1(C)C[C@H]2C3=CCC4[C@@]5(C)CC[C@H](O)[C@](C)(CO)C5CC[C@@]4(C)[C@]3(C)CC[C@@]2(C)[C@H](O)[C@@H]1O (stereo not given in full) | / | -5 | -1 | 87* | / | 1 | 57* | FLuc counter=60*
CCc1nn(CC(=O)NCCCc2ccccc2)c(=O)c2cc3cc(F)ccc3n12 | -23 | 3 | 18 | 56* | -8 | -5 | -1
CNC(=S)NC1(C)CCS(=O)(=O)C1 (stereo not given) | 3 | 3 | 1 | -3 | -7 | -14 | /
Cc1cccc(-c2cc3nc4c(c(N5CCOCC5)n3n2)CCCC4)c1 | -96 | -79 | -90 | 65* | -114 | -235 | 33
O=C(CN(Cc1ccco1)C(=O)CCC(=O)Nc1ccccn1)NCc1ccccc1 | 11 | 1 | 23 | 24 | -1 | 17 | /
O=C(CNc1cccc2ccccc12)N/N=C/c1ccc([N+](=O)[O-])o1 | -11 | -7 | 24 | 51* | 11 | 3 | 20
COc1cccc(/C=N/NC(=O)CSCC(=O)Nc2ccccc2)c1O | 32 | 29 | -3 | 52* | 43 | 6 | 49* | FLuc counter=51*
CC(C)CCN1CCN(Cc2nc(-c3ccc(F)cc3)cs2)CC1CCO (stereo not given) | -16 | 12 | 1 | 4 | 7 | 11 | /
O=C(NCc1ccccc1Cl)c1ccc(Cn2cc(C(F)(F)F)ccc2=O)cc1 | -28 | 2 | 12 | 9 | 5 | 4 | /
CCn1c(CN2CCOCC2)nnc1SCC(=O)Nc1ccc(C(C)=O)cc1 | -26 | -1 | 13 | 15 | -2 | 11 | /
Cc1cc2c(N=NC(=O)C3CC3c3ccccc3)c(O)[nH]c2cc1Br (stereo not given) | 9 | -1 | 7 | 54* | 26 | -19 | -8
O=C(COC(=O)c1ccc(Br)o1)NC1CCCc2ccccc21 (stereo not given) | / | -32 | 0 | -6 | / | 23 | /
N=c1c2c(-c3ccccc3)c(-c3ccccc3)n(Cc3ccco3)c2ncn1CCO | 46 | 7 | 33 | 82* | -14 | -24 | 61* | FLuc counter=57*
SMILES | KLF5 inh | Gli-Sufu antag | Jurkat NFkB inh | Mdm2 MdmX PPI | aSyn UTR inh | 697 NFkB inh | Mdm2-MdmX conf | others
CCCN(CCC)C(=O)CSc1nc2n[nH]c(C)c2c(=N)n1-c1ccc(OC)cc1 | -21 | 13 | 12 | 50* | 53 | -26 | 19
CCOc1ccc(Oc2c(/C=N/NC(N)=O)c(C)nn2-c2ccccc2)cc1 | -9 | 30 | -14 | 6 | 26 | -16 | /
COc1ccc(NC(=O)CSCC(=O)N(C)CC(=O)Nc2cccc3ccccc23)cc1 | / | 0 | -7 | 24 | -5 | 14 | /
Cc1ccc(/C=C/C(=O)c2ccc([N+](=O)[O-])o2)cc1 | / | 2 | 16 | 100* | -34 | 2 | 97* | FLuc counter=58*
CCCCOc1ccc(N(CC(=O)NC2CCCCC2)C(=O)c2snc(C(N)=O)c2N)cc1 | -13 | -5 | 10 | 5 | -20 | 5 | /
CN(C)CCNc1ccc(-c2nn(C)c(=O)c3ccccc23)cc1[N+](=O)[O-] | -43 | 12 | 30 | 53* | -2 | 11 | 37 | FLuc counter=78*
Cc1ccc(NC(=O)CSc2nnc(-c3ccccn3)n2N)c(Br)c1 | 4 | 7 | 3 | 8 | 9 | 34 | /
COc1ccc(C2NCCc3c2[nH]c2ccccc32)cc1COc1ccc(F)cc1 (stereo not given) | 5 | 10 | -4 | 69* | -2 | 22 | 37
COc1ccccc1-c1cc(C(F)(F)F)nc(S(=O)(=O)CCCC(=O)N2CCCCC2C)n1 (stereo not given) | -15 | -8 | -9 | 97* | -50 | -24 | 69* | FLuc counter=20
CCOC(=O)C1Nc2ccc(C(F)(F)F)cc2C2c3ccccc3CC12 (stereo not given) | / | -10 | 6 | 97* | -58 | 26 | 70* | FLuc counter=43*
COc1cccc(NC(=O)C(=O)N/N=C/c2cc(C)n(-c3ccc(Cl)c(Cl)c3)c2C)c1 | 1 | -10 | -27 | 55* | 17 | -39 | 19
COc1cc(SC)ccc1C(=O)Nc1ccon1 | -72 | -39 | -42 | -89 | -109 | -54 | /
CCc1nnc(NC(=O)CN2CCCC(C)C2)s1 (stereo not given) | -2 | -3 | 4 | 22 | -14 | -2 | /
CC(C)(CO)NCC(=O)Nc1cc(C(F)(F)F)cc(NC(=O)CNC(C)(C)CO)c1Cl | -35 | 2 | -1 | 11 | 30 | 0 | /
CC1CCCCC12NC(=O)N(CC(=O)NCCc1c[nH]c3ccccc13)C2=O (stereo not given) | / | -6 | 5 | 5 | / | 14 | /
O=C(CSc1nccn1Cc1ccccc1)NC1CCCC1 | -36 | -4 | -9 | 21 | -24 | -2 | /
CC(C)(C)C(=O)N1CCN(c2ccc(NC(=O)c3ccc([N+](=O)[O-])o3)cc2)CC1 | 47 | -5 | 28 | 54* | 29 | -4 | 46* | FLuc counter=31
